Measurements as given in article PMC4552634, “A New Set of Chemical Starting Points with Plasmodium falciparum Transmission-Blocking Potential for Antimalarial Drug Discovery” (PLoS ONE, 2015).
Screen size: about 13,000 compounds; about 3,200 (25%) showed an effect of 50% or more. Some of the results follow.

Tested on: P. falciparum stage V gametocytes
Set-up: BacTiter-Glo ATP luminescence viability of purified stage V gametocytes in 384-well plates, per cent inhibition versus DMSO
Conditions: 48 h, 5 µM; inhibitor

SMILES | % Inhibition [%]
O=C(Nc1ccc(-c2nc3ccccc3[nH]2)cc1)c1ccc(Cl)c([N+](=O)[O-])c1 [TCMDC-125730] | 2.294
CC(C)C1CCc2nc(N)nc(N)c2C1 (stereo not drawn) [TCMDC-137947] | 0.4281
COc1ccc(NC(=O)N2CCCN(CCCCCNC(=O)/C=C/c3ccc(C(F)(F)F)cc3)CC2)cc1Cl [TCMDC-136109] | -28.75
Oc1ccc(CCNc2nc(NCCOc3cccc4ccccc34)nc(N3CCNCC3)n2)cc1 [TCMDC-134132] | -65.6
CCOc1cc(C)ccc1C1CCN(CCCCNC(=O)c2ccc(-c3ccc(Cl)cn3)cc2)CC1 [TCMDC-138562] | -60.76
Cc1nc(-c2cccc3c(NC(=O)Nc4ccc5nccc(N6CCN(C)CC6)c5c4)cccc23)no1 [TCMDC-139340] | 66.85
CC(C)CCN1CCCN(Cc2cccc(NC(=O)c3ccc(Cl)c(Cl)c3)c2)CC1 [TCMDC-141827] | 68.73
CCNc1cc(C(=O)N[C@@H](Cc2ccccc2)[C@H](O)CNC2CCCC2)cc(N2CCCC2=O)c1 [TCMDC-138844] | 16.89
FC(F)(F)c1cccc(CNC2CCN(CC3CCCCC3)CC2)c1 [TCMDC-141660] | -52.78
Cc1ccc(O)c(CN2CCCC(COC(c3ccc(F)cc3)c3ccc(F)cc3)C2)c1 (stereo not drawn) [TCMDC-136033] | -2.358
CCOC(=O)c1ccc(NC(=O)Nc2cccc(-c3ccc(-c4nc5ccc(C(F)(F)F)cc5[nH]4)cc3)c2)cc1 [TCMDC-133261] | -31.99
CC(NC(=O)c1ccc(O)c(-c2ccc(Cl)c(Cl)c2)c1)C(=O)NC1CCCCC1 (stereo not drawn) [TCMDC-140823] | 42.42
O=[N+]([O-])c1cccc(C=NNc2nc(Nc3ccccc3)nc(Nc3ccccc3)n2)c1 [TCMDC-125797] | 40.05
O=C(/C=C/c1ccc(Cl)c(Cl)c1)NCCCCCN1CCCN(C(=O)Nc2ccc(F)c(Cl)c2)CC1 [TCMDC-135755] | -45.85
OCC1CCN(Cc2cccc(-c3ccc(-c4nc5ccc(F)cc5[nH]4)cc3)c2)CC1 [TCMDC-133934] | -11.78
O=C(/C=C/c1ccc(Cl)c(Cl)c1)NCCCCCN1CCCN(C(=O)Nc2ccc(Br)cc2)CC1 [TCMDC-135761] | -59.24
O=C(Nc1ccc(OC2CCN(Cc3ccsc3)C2)c(Cl)c1)c1cccs1 (stereo not drawn) [TCMDC-133948] | 17.98
CCN(CC)C(=NCCCCCCN=C(NC(=N)c1ccc(Cl)cc1)N(CC)CC)NC(=N)c1ccc(Cl)cc1 [TCMDC-131806] | 117.9
CC(C)(C)c1ccc(CN2CCC(CNC(=O)c3cc(-c4cccc(F)c4)cs3)C2)cc1 (stereo not drawn) [TCMDC-134444] | 110.8
N#Cc1ccc(N(CC(=O)NCCc2ccccc2)CC2CC2)c2ccccc12 [TCMDC-135574] | -1.825
CCN(CCNC(=O)Cn1c(C)cc2cc([N+](=O)[O-])ccc21)c1cccc(C)c1 [TCMDC-140764] | 1.649
CN1CCC(NCc2ccc(-c3cnc(NCc4ccccc4)nc3)cc2)CC1 [TCMDC-134120] | 82.56
O=C(CCCCCNC(=O)c1ccc(O)c(-c2cccc(C(F)(F)F)c2)c1)NCCN1CCCCC1 [TCMDC-140814] | -2.677

SMILES | % Inhibition [%]
CCc1ccc(S(=O)(=O)Nc2ccc(CCN3CCC(N4CCCCC4)CC3)cc2)cc1 [TCMDC-134089] | 86.75
Cc1cccc2[nH]c(-c3cccc(-c4cccc(NC(=O)CCc5cnc[nH]5)c4)c3)nc12 [TCMDC-132158] | -23.69
Cc1c(O)cccc1Nc1ccnc2ccc(C(F)(F)F)cc12 [TCMDC-138246] | -8.539
CO/C(=C\C=C\c1cc2cc(Cl)c(Cl)cc2[nH]1)C(=O)NC1CCN(CCCc2ccccc2)CC1 [TCMDC-139657] | 70.65
Cc1nc(-c2ccc(-c3ccc(NC(=O)c4coc5ccc(N6CC(C)N(C)C(C)C6)cc45)cc3)c(C)c2)no1 (stereo not drawn) [TCMDC-141233] | 92.65
COc1cccc(NC(=O)Nc2ccc(Nc3nc(C)cc(N(C)C)n3)cc2)c1 [TCMDC-124959] | 26.66
Cc1[nH]c(C)c(-c2ccc(-c3ccc(F)cc3)nc2)c(=O)c1Br [TCMDC-135925] | 64.89
COc1cccc(C2CCN(CCN3CCC(NC(=O)c4ccc(-c5ccc(C(F)(F)F)cc5)cc4)CC3)CC2)c1 [TCMDC-138819] | 18.98
CCN(CC)CCCNc1ncc2c(-c3ccc(NC(=O)Nc4cc(C(F)(F)F)ccc4F)c(F)c3)nn(C)c2n1 [TCMDC-141609] | 106.5
CCOc1cc(Cc2cnc(N)nc2N)cc(OCC)c1O [TCMDC-137181] | 40.77
CCCC(C)N(Cc1ccc(C(C)(C)C)cc1)C(=O)c1cccc(C#N)c1 (stereo not drawn) [TCMDC-139784] | -24.96
COc1cccc2cc(C(=O)N[C@@H](CC(C)C)C(=O)N[C@H](C=NN3CC(=O)NC3=O)CC(C)C)oc12 [TCMDC-136063] | 6.388
Cc1ccc(C)c2sc(N(CCCn3ccnc3)C(=O)C=Cc3cccs3)nc12 [TCMDC-124923] | 12.01
CC(C(=O)N1CCCC1)N1CCN(S(=O)(=O)c2ccc(C(C)(C)C)cc2)CC1 (stereo not drawn) [TCMDC-125011] | 54.13
Cc1ccc(NC(C)C(=O)Nc2ccccc2)cc1S(=O)(=O)N1CCCCCC1 (stereo not drawn) [TCMDC-124868] | -63.29
c1ccc(C2=NN=C(c3ccccn3)C3C4CC(C23)C2C3CC(c5ccccc53)C42)nc1 (stereo not drawn) [TCMDC-138248] | -12.71
CC(Oc1ccc(Cl)cc1Cl)c1nc(-c2ccc(NC(=O)c3ccco3)cc2)no1 (stereo not drawn) [TCMDC-124355] | -1.611
O=C(Nc1cccc(Cl)c1N1CCOCC1)C(Cl)(Cl)Cl [TCMDC-124993] | 8.6
Cc1cccc2[nH]c(-c3ccc(-c4cccc(CNCc5cccc(N)c5)c4)cc3)nc12 [TCMDC-132934] | 83.13
CCOc1ccc(CN(CCc2ccc3c(c2)OCO3)Cc2cc(OC)ccc2O)cc1 [TCMDC-125607] | 58.7
CN1CCCN(c2ccnc3cc4c(cc23)N(C(=O)c2ccc(Cl)cc2Cl)CC4)CC1 [TCMDC-140241] | 126.7
Fc1ccc2cc(C=Cc3ccncc3)[nH]c2c1 [TCMDC-137494] | -53.7
O=c1cc(NCCCNCc2cc(Cl)cc(Cl)c2OCc2ccccc2)[nH]c2ccccc12 [TCMDC-139488] | -11.96

SMILES | % Inhibition [%]
COc1ccc2cc(C(c3nnnn3CC3CCCO3)N3CCc4ccccc43)c(=O)[nH]c2c1 (stereo not drawn) [TCMDC-123534] | 43.68
CC[C@H]1CN2CC[C@H]1C[C@H]2[C@H](O)c1cc(N2CCCC(C(=O)N(CC)CC)C2)nc2ccc(OC)cc12 (stereo partly drawn) [TCMDC-141434] | 46.24
COC(=O)c1ccc2nc(-c3cc(-c4cccc(-c5ccccc5)c4)cnc3N)[nH]c2c1 [TCMDC-135320] | -16.97
CC(C)NCc1cccc(-c2ccc(NS(=O)(=O)c3cccc4cccnc34)cc2)c1 [TCMDC-136480] | 43.51
Cc1c(C(=O)N2CCc3cc4nccc(N5CCN6CCC[C@H]6C5)c4cc32)cnn1-c1ccc(C#N)cc1 [TCMDC-141315] | 14.04
O=C(CCc1cccnc1)Nc1ccc(-c2cccc(-c3nc4ccc(F)cc4[nH]3)c2)cc1 [TCMDC-132146] | -0.1199
COc1cc(F)c2ncc(Cl)c(CCN3CCC(NCc4ccc5c(c4)OCCO5)CC3)c2c1 [TCMDC-135624] | 2.949
CC1(C)N=C(N)N=C(N)N1OCCSc1ccccc1 [TCMDC-131670] | -8.546
Cc1nnc2c(N(C(=O)NCCc3ccccc3)C(=O)NCCc3ccccc3)cc3cc(Cl)ccc3n12 [TCMDC-135524] | 21.17
Cc1[nH]c(C)c(C2CCC(c3ccc(Cl)cc3)CC2)c(=O)c1Cl (stereo not drawn) [TCMDC-137423] | 63.6
c1ccc(COc2ccc(C3CCCCC3)cc2)nc1 [TCMDC-131330] | 8.048
O=c1cc(NCCCNCc2[nH]c3cc(Cl)ccc3c2Cl)[nH]c2ccccc12 [TCMDC-139966] | -23.52
COc1ccc(CNCc2ccccc2)cc1-c1ccc(OC)c(S(=O)(=O)NCCN2CCCC2)c1 [TCMDC-132250] | 31.04
CCCN(CC1CC1)c1ncc(-c2cccc(CNCc3ccccc3O)c2)cn1 [TCMDC-133138] | 6.014
O=C(C=Cc1ccc(Cl)c(Cl)c1)NCCCCCN1CCC(CCCNC(=O)c2sc3ccccc3c2Cl)CC1 [TCMDC-139573] | 86.01
O=C(NCC1CCC(C(=O)NC2CCCc3ccccc32)CC1)c1ccc(O)c(-c2ccc(Cl)c(Cl)c2)c1 (stereo not drawn) [TCMDC-140891] | 17.3
CCNc1cc(C(=O)N[C@@H](Cc2ccccc2)[C@H](O)CNC(C)(C)CC(C)(C)C)c(F)c(N2CCCCS2(=O)=O)c1 [TCMDC-135166] | -2.474
C[C@@H](Oc1cc(-n2cnc3ccc(NC(=O)NC(C)(C)C)cc32)sc1C(N)=O)c1ccccc1Cl [TCMDC-135806] | 66.79
Cc1cc(C)n(Cc2ccc(C(=O)NCC3CCCCC3)cc2)n1 [TCMDC-141404] | -4.003
COc1cccc(CNC[C@@H](O)[C@H](Cc2ccccc2)NC(=O)c2cc(NC(C)C)cc(N3CCCCS3(=O)=O)c2)c1 [TCMDC-135205] | 28.03
O=C(N/C=N/c1cc([N+](=O)[O-])c(-c2ccncc2)n1-c1ccccc1)c1cccc(O)c1 [TCMDC-125648] | -19.59
CCOc1ccc(Nc2nc(N)c3ccccc3n2)cc1.Cl [TCMDC-123748] | 31.55
CC[C@H]1CN2CC[C@@H]1C[C@H]2[C@H](O)c1ccnc2ccc(OC)cc12 [TCMDC-142003] | 82.89
